PubChem BioAssay
Values without a mark were called inactive.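 The calls were made as follows: active = inhibition at or above 50% relative to wild type and mutant plate controls; inactive = inhibition below 50%.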

Assay: loss of swimming-algae plug formation – whole organism, Chlamydomonas reinhardtii, WT vs cilia-less mutant, absorbance, 96-well, primary screen (AID 463189);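 also: 0% = wild type cc124 cells in DMSO and 100% = ciliumless bld1 mutant cells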
Conditions: Chlamydomonas reinhardtii gravitaxis, OD600 absorbance, 2 days; at 10 µM; active compounds read high

Structure (SMILES) | inhibition [%]
CCCCCCCCCCCCCCCC(=O)OC(CC(=O)O)C[N+](C)(C)C (stereo not given) | 2.15
Oc1ccccc1O | -5
CN(C)S(=O)(=O)c1ccc2c(c1)/C(=C/c1cc3c([nH]1)CCCC3)C(=O)N2 | 4.39
N=C1Sc2ccccc2C2=NCCCN12 | 9.36
O=c1[nH]c2ccccc2c2ccccc12 | 6.93
NCCCCCCNS(=O)(=O)c1cccc2c(Cl)cccc12 | 7.85
NC(=O)NO | -5.8
C=CC1(C)CC(=O)C2(O)C(C)(O1)C(OC(C)=O)C(O)C1C(C)(C)CCC(O)C12C (stereo not given) | -1.2
CC(N)(Cc1ccc(O)c(O)c1)C(=O)O (stereo not given) | 6.85
CCCN(CC1CC1)c1nc(C)nc(Nc2c(Cl)cc(Cl)cc2Cl)c1Cl | 3.71
NC(N)=NCCSSCCN=C(N)N | -8.7
CN=C(NC#N)NCCSCc1nc[nH]c1C | 8.94
O=C1CCC(c2ccc(-n3ccnc3)cc2)=NN1 | -5.18
N[C@@H](Cc1ccc(F)cc1)C(=O)O | 2.39
COc1cc(C(=O)OCCCN2CCCN(CCCOC(=O)c3cc(OC)c(OC)c(OC)c3)CC2)cc(OC)c1OC | 9.83
Cc1ccc(OCC(O)C(C)NC(C)C)c2c1CCC2 (stereo not given) | -3.42
COCc1nc2c([nH]1)c(=O)n(C)c(=O)n2CC(C)C | 1.31
Nc1ncnc2c1ncn2[C@@H]1O[C@H](C(=O)NC2CC2)[C@H](O)C1O (stereo not given in full) | 7.98
Cc1nc2c([nH]1)c(=O)n(C)c(=O)n2Cc1ccco1 | 0.516
CC(C)NC[C@@H](O)COc1ccc(CC(N)=O)cc1 | -8.19

Structure (SMILES) | inhibition [%]
CSc1nc(N)c2ncn([C@@H]3O[C@H](COP(=O)(O)OP(=O)(O)O)[C@H](O)C3O)c2n1 (stereo not given in full) | 6.63
Cc1nc2c(OCc3ccccc3)cccn2c1CC#N | 3.47
N#C/C(=C\c1c[nH]c2ccccc12)C(=O)c1ccc(O)c(O)c1 | 4.95
CN(C)C(=O)/N=N/C(=O)N(C)C | -5.45
CCN1CCC[C@H]1CNC(=O)c1c(OC)ccc(I)c1O | 9.9
N=C(N)SCCc1ccc(CCSC(=N)N)cc1 | 9.2
C1CCC(N=C(NC23CC4CC(CC(C4)C2)C3)N2CCOCC2)CC1 | 2.95
O=C1c2ccccc2-c2n[nH]c3cccc1c23 | 34.8
COc1ccccc1NC(=O)Nc1nc(-c2cccnc2)nc2ccccc12 | -0.831
Nc1ncnc2c1nc(Br)n2C1OC2COP(=O)(O)O[C@@H]2C1O (stereo not given in full) | 7.89
COc1ccc(CCN(C)CCc2ccc(OC)c(OC)c2)cc1OC | 11.9
CN=C(N)NCCC[C@H](N)C(=O)O | 3.39
Cn1cc(C(F)(F)F)nc1-c1ccc(OCC(O)CNCCOc2ccc(O)c(C(N)=O)c2)cc1 (stereo not given) | -6.96
C=CC(N)CCC(=O)O (stereo not given) | -6.67
CC1CN(S(=O)(=O)c2cccc3cnccc23)CCN1 (stereo not given) | 5.73
O=C(O)c1cc(=O)c2c(Cl)cc(Cl)cc2[nH]1 | 2.38
NCC(O)(CS(=O)(=O)O)c1ccc(Cl)cc1 (stereo not given) | 30.8
C[C@H](Cc1ccc(O)c(O)c1)[C@@H](C)Cc1ccc(O)c(O)c1 | -6.71
CC(C)c1ccc2c(c1)c(SC(C)(C)C)c(CC(C)(C)C(=O)O)n2Cc1ccc(Cl)cc1 | 9.82
C=CCn1c(=O)c2c(nc(-c3ccc(S(=O)(=O)O)cc3)n2C)n(C)c1=O | 4.78
